activation, Potency and activity change, negative = inhibition data for 27 compounds are collected here from PubChem BioAssay (NCATS).

For assay [1], the target named is Cellular tumor antigen p53 (Homo sapiens) (UniProt P04637). Kind of assay: Primary qHTS for small molecule compounds that upregulate eGFP-tagged delta133p53alpha (in N-terminal) cells. (AID 2060322).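 For activation: series mostly up to about 56 µM; 0% = DMSO vehicle and 100% = reference activator.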 Note: nearly all actives have a fitted effect of over 75% in size. Note: potency is the fitted concentration of half-maximal effect. Particulars: NCI-H358 eGFP-delta133p53alpha fluorescence, 24 h; activation: hits give high values. The essentials: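 NCI-H358 cells pre-induced 24 h with 10 ng/ml doxycycline to express N-terminal eGFP-delta133p53alpha, then dosed 24 h at 37C without doxycycline; fixed, Hoechst-stained, GFP intensity by laser scanning cytometry, normalized to DMSO (0%) and 57.5 uM 5-azacytidine (100%).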
Sequence of Cellular tumor antigen p53 (Homo sapiens) (P04637 whole entry, looked up): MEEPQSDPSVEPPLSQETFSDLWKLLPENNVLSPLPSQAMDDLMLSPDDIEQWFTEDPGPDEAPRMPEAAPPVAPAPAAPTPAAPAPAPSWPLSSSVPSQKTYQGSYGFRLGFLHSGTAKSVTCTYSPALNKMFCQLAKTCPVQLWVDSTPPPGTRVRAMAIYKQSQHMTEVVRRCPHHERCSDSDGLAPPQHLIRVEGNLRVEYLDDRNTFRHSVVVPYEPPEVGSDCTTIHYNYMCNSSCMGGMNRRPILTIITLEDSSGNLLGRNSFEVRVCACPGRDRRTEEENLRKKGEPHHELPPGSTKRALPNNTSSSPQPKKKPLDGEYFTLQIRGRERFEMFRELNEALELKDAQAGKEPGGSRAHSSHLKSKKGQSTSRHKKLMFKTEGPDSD

Assay [2] has as its target Aldehyde dehydrogenase, mitochondrial (Homo sapiens) (UniProt P05091). Kind of assay: qHTS for Inhibitors of the Aldehyde Dehydrogenase Family (ALDH2) Primary screen (AID 2061308).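 Note: plate controls were vehicle for no effect and reference inhibitor for full effect; nearly all actives have a fitted effect of over 55% in size.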
Assay [3] addresses Retinaldehyde dehydrogenase 3 (Homo sapiens) (UniProt P47895). Kind of assay: qHTS for Inhibitors of the Aldehyde Dehydrogenase Family (ALDH1A3) Primary screen (AID 2061315).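 Note: plate controls were DMSO vehicle for no effect and reference inhibitor for full effect.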

“And” between values parts separate entries of the source, which are not always exact repeats. Identical values can stand only once. Inconclusive results are not listed. Unmarked numbers belong to inactive results. The source made the active and inactive calls. Calls come from the whole dose curve; as a rule, active = well fitted curve in the direction sought with a large enough effect; inconclusive = small, poorly fitted or top-dose-only effect, or another doubt; inactive = no such curve, though single readings can be large; an effect the other way counts as inactive or inconclusive.

`O=S(=O)(c1ccc(Cl)cc1)N1CCN(c2ccnc3cc(Cl)ccc23)CC1`: the activation in assay [1] was -12.5%. For the same compound, the Potency result in assay [2] and in assay [3] was “inactive” throughout.
For the compound `CC(=O)C1=CCC2C3CC=C4CC(O)CC(O)C4(C)C3C(O)CC12C` (stereo unspecified), the activation in assay [1] was 6.11%. Besides, the Potency entry in assay [2] and in assay [3] was “inactive” each time.
With `Cc1cccc(C)c1-n1c(=O)c2cnc(Nc3ccc(N4CCN(C)CC4)cc3)nc2n2c3ccccc3nc12`, the Potency in assay [1] was 30.1 µM (active). Moreover, the Potency entry in assay [2] and in assay [3] was “inactive” in each case.
For the compound `C=C1C(=O)O[C@H]2C3=C(C)CCC[C@]3(C)C(=O)C[C@@H]12`, the Potency in assay [1] is 15.1 µM (active). The Potency entry in assay [2] and in assay [3] was “inactive” in each case.
For the compound `C=C1C[C@]23C[C@H]1CC[C@H]2[C@]1(C)CC[C@H](O)[C@@](C)(C(=O)O)[C@H]1[C@@H]3C(=O)O`, in assay [1], the activation is -6.11%. Also, the Potency entry in assay [2] and in assay [3] was “inactive” in each case.
As for `Cc1cccc(Nc2cc(Cl)nc(SCC(=O)O)n2)c1C`, in assay [1], the activation was 23.4% and 14.3%. Further, the Potency result in assay [2] and in assay [3] was “inactive” in each case.
With `C=C1C[C@]23C[C@H]1CC[C@H]2[C@@]1(C)CCC[C@@]2(C)C(=O)O[C@@H]([C@@H]3O)[C@@H]12`, in assay [1], the activation is 12.2%. The Potency result in assay [2] and in assay [3] was “inactive” throughout.
`CC(=O)N[C@@H](CCCCN)C(=O)N(C)[C@@H](CC(C)C)C(=O)N[C@H](C(=O)N(C)[C@@H](Cc1ccccc1)C(=O)N[C@H](Cc1ccccc1)C(N)=O)C(C)C`: the activation in assay [1] is 7.67%. Moreover, the activity change, negative = inhibition in assay [2] was 0.957% [at 5.59 µM]; in assay [3], 0.0688% [at 5.59 µM].
Turning to `O=C(NCc1ccccc1-c1ccccc1C(=O)NCCc1ccccn1)OCc1ccccc1`, the activation in assay [1] was 1%. Further, the Potency result in assay [2] and in assay [3] was “inactive” in each case.
Regarding `O=C(Nc1ccc(Cl)cc1F)c1ccccc1O`, the activation in assay [1] was 8.59%. The Potency result in assay [2] and in assay [3] was “inactive” throughout.
Consider `CC[C@H]1OC(=O)[C@H](C)[C@@H](OC2C[C@@](C)(OC)[C@@H](O)[C@H](C)O2)[C@H](C)[C@@H](OC2O[C@H](C)C[C@H](NC)[C@H]2O)[C@](C)(O)C[C@@H](C)CN(C)[C@H](C)[C@@H](O)[C@]1(C)O` (stereo partly specified), for which, in assay [1], the activation was 4.33%. For the same compound, the Potency entry in assay [2] and in assay [3] was “inactive” throughout.
For the compound `CC1=C(C(=O)OC2OC(COC3OC(CO)C(O)C(O)C3O)C(O)C(O)C2O)C(C)(C)CCC1` (stereo unspecified), the activation in assay [1] was -14.5%. In addition, the Potency result in assay [2] and in assay [3] was “inactive” throughout.
Consider `O=C(Nc1ccn[nH]1)c1c(F)cccc1F`, for which, in assay [1], the activation is 12.3%. The Potency entry in assay [2] and in assay [3] was “inactive” in each case.
For `CC/C=C\CC1C(CC(=O)O)CCC1OC1OC(CO)C(O)C(O)C1O` (stereo unspecified), in assay [1], the activation is 0%. Also, the Potency result in assay [2] and in assay [3] was “inactive” throughout.
As to `CC1OC(=O)C[C@@H]2C(C(=O)O)=CO[C@@H](O[C@H]3O[C@H](CO)[C@@H](O)[C@H](O)[C@H]3O)[C@H]12` (stereo partly specified), the activation in assay [1] was -23.2%. For the same compound, the Potency result in assay [2] and in assay [3] was “inactive” throughout.
As to `COC(=O)CCC1(C)C(C(C)(C)O)C(O)CC2(C)Oc3c(C)c4c(c(OC)c3CC21)C(=O)OC4` (stereo unspecified), the activation in assay [1] is -3.82%. Moreover, the Potency entry in assay [2] and in assay [3] was “inactive” in each case.
Take `CC(=O)O[C@@H]1C2=C(O)C(=O)[C@](C)(OC(C)=O)C(=O)C2=CO[C@@]12O[C@@H](C)CC[C@H]2OC(C)=O`: in assay [1], the activation is -18.3%. In addition, the Potency entry in assay [2] and in assay [3] was “inactive” each time.
As to `OC[C@H]1O[C@@H](OCCc2ccc(O)cc2)[C@H](O[C@@H]2OC[C@](O)(CO)[C@H]2O)[C@@H](O)[C@@H]1O`, the activation in assay [1] was 1.79%. The Potency entry in assay [2] and in assay [3] was “inactive” throughout.
Turning to `C=CCC1=C[C@]2(OC)[C@H](C)[C@@H](c3ccc4c(c3)OCO4)O[C@]2(OC)CC1=O`, the activation in assay [1] is 1.53%. For the same compound, the Potency entry in assay [2] and in assay [3] was “inactive” throughout.
As for `C=C1OC2CC(C(=O)O)C=CC2NC1=O` (stereo unspecified), the activation in assay [1] was -19.8%. The Potency result in assay [2] and in assay [3] was “inactive” throughout.
`O=c1c2cccnc2n(-c2cccc([N+](=O)[O-])c2)c(=O)n1Cc1ccncc1`: in assay [1], the activation was -20%. Moreover, the Potency entry in assay [2] and in assay [3] was “inactive” each time.
Consider `Nc1nc(Cl)nc2c1ncn2C1OC(CO)C(O)C1F` (stereo unspecified), for which the activation in assay [1] is 0%. In addition, the Potency result in assay [2] and in assay [3] was “inactive” in each case.
Turning to `C[C@H](C(=O)NC1CCCC1)N(C(=O)Cn1nnc(-c2ccc3c(c2)OCO3)n1)C1CCCCC1`, the activation in assay [1] was 9%. Also, the Potency result in assay [2] and in assay [3] was “inactive” throughout.
Take `CC(C)C1(O)C=C2C(=O)CC3C(C)(C(=O)O)CCCC3(C)C2CC1` (stereo unspecified): the activation in assay [1] is -12.2%. The Potency entry in assay [2] and in assay [3] was “inactive” throughout.
`COc1ccc(CC(=O)NCc2ccccc2-c2ccccc2C(=O)NCCc2cccnc2)cc1`: the activation in assay [1] was 0.955%. The Potency result in assay [2] and in assay [3] was “inactive” each time.
Consider `Cc1cc(CO)c(O)c(C(=O)CC2CC(=O)NC(=O)C2)c1`, for which the activation in assay [1] was -5.34%. Besides, the Potency entry in assay [2] and in assay [3] was “inactive” each time.
As for `CC1CCC2(NC1)OC1C(O)C3C4CCC5CC(O[C@@H]6O[C@H](CO)[C@@H](O)[C@H](O)[C@H]6O[C@@H]6O[C@@H](C)[C@H](O)[C@@H](O)[C@H]6O)CCC5(C)C4CCC3(C)C1C2C` (stereo partly specified), in assay [1], the activation was -15.3%. Moreover, the Potency entry in assay [2] and in assay [3] was “inactive” in each case.
